Assay outcomes as filed in PubChem BioAssay.
sEH act: soluble epoxide hydrolase activators, primary screen, biochemical, human sEH | Bifunctional epoxide hydrolase 2 (Homo sapiens), P34913 | purified human sEH enzymatic activity, activator screen | activation, % at 2 µM | hit rate 0.04% among 91,000 | AID 717, 2007; in the data active = activation above about 37%
Target sequence (P34913 whole entry, looked up): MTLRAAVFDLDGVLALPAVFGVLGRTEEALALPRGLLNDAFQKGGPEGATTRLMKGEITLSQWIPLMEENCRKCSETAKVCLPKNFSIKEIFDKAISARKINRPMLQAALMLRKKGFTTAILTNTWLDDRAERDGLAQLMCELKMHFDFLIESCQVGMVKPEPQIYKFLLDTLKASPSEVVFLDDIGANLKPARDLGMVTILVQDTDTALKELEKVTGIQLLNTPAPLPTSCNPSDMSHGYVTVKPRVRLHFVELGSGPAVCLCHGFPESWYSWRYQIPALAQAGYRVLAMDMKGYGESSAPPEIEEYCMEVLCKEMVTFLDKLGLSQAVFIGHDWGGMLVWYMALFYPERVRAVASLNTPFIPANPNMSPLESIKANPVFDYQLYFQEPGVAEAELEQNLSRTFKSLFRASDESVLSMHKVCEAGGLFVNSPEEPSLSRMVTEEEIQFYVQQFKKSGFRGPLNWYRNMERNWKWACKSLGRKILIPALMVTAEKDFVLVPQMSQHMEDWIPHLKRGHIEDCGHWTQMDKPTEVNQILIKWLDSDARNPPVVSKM
sEH inh: soluble epoxide hydrolase inhibitors, primary screen, biochemical, human sEH; recombinant human sEH enzymatic activity assay; hit rate 0.34% among 91,000; Bifunctional epoxide hydrolase 2 (Homo sapiens), P34913; inhibition, % at 2 µM; in the data active = inhibition above about 80%
CYP2C19 inh: blockers of cytochrome P450 2C19 activity – biochemical, luminescence, ADME assay, primary screen. CYP2C19 Supersomes, luciferin-H EGE luminescence, 30 min. inhibition, % at 5 µM. hit rate 21% among 96,000. AID 778, 2007;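 active = CYP2C19 inhibition above a set limit at 5 µM in the primary screen, cut at about 50% in these data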;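 also: plate controls were negative control wells for no effect and 2.5 mM tranylcypromine positive control for full effect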
CYP2C9 act: human CYP2C9 activators, primary screen, biochemical, luminescence; recombinant CYP2C9, luciferin-H conversion; active compounds read high; factor 1 = untreated enzyme, 0 = blocked; activation factor at 5 µM; hit rate 1.4% among 96,000; Cytochrome P450 2C9 (Homo sapiens), P11712;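 active = activation factor of 2 or more for CYP2C9 at a 5 µM dose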;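 also: 0 = sulfaphenazole-blocked wells and 1 = vehicle-only wells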
CYP2C19 activ: human CYP2C19 activators, primary screen, biochemical, luminescence; recombinant CYP2C19, luciferin-H EGE luminescence; active compounds read high; 0 = fully inhibited enzyme, 1 = untreated enzyme; 96,000 tested, under 10 active; activation factor at 5 µM; Cytochrome P450 2C19 (Homo sapiens), P33261;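 active = activation factor of at least 2 at 5 µM in the primary screen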;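 also: 0 = wells with 2.5 mM tranylcypromine and 1 = vehicle-only wells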
CYP2C9 inh: blockers of cytochrome P450 2C9 activity – biochemical, luminescence, ADME assay, primary screen; P11712; CYP2C9 Supersomes, luciferin-H conversion; inhibition, % at 5 µM; hit rate 20% among 96,000; AID 777, 2007;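 active = blocking of liver enzyme CYP2C9 beyond about 50% at 5 µM, limit read from the data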
Active calls of the source: *; . = not tested or not shown. A selection: hits, their analogues and other compounds. The true share with any hit is near 27%.

SMILES | sEH act | sEH inh | CYP2C19 inh | CYP2C9 act | CYP2C19 activ | CYP2C9 inh
CCOC(=O)C1C(=O)CC(C)(O)C(C(=O)OCC)C1c1ccccc1OC (stereo unspecified) | 3 | 0 | -4 | 1.1 | 1 | -10
Cc1ccc(C(=O)C(OC(=O)CN2C(=O)c3ccccc3C2=O)c2ccccc2)cc1C (stereo unspecified) | 13 | -14 | 26 | 2* | 0.7 | -96
CC(=O)N(/N=C1\Sc2ccccc2C1=O)c1ccccc1 | -3 | 3 | 50* | 0.4 | 0.5 | 63*
O=C(NC1(C(F)(F)F)NC(=O)N(CC2CCCCC2)C1=O)c1ccco1 (stereo unspecified) | 2 | -2 | 18 | 0.7 | 0.8 | 31
O=c1c2ccccc2nnn1CSc1nnc(-c2ccc3c(c2)OCO3)o1 | . | . | 4 | 0.8 | 1 | 21
Nc1nc(-c2ccco2)c(-c2ccco2)s1 | -3 | 3 | 78* | 0.2 | 0.2 | 77*
OC1CCCCC1Sc1nc2ccccc2s1 (stereo unspecified) | 1 | -2 | 66* | 0.6 | 0.3 | 40
O=C(CN(c1ccc(F)cc1)S(=O)(=O)c1ccc2c(c1)OCCO2)NCc1ccncc1 | 17 | -16 | 90* | 0.3 | 0.1 | 73*
Cc1c(-c2ccccc2)nc(N)c(C#N)c1-c1ccco1 | 7 | -8 | 69* | 0.5 | 0.3 | 45
Cc1nc2c(-c3ccc(F)cc3)c(C)nn2c(N2CCOCC2)c1C | 0 | 0 | 44 | 0.7 | 0.6 | 35
Cc1cc(S(=O)(=O)NCc2cccnc2)ccc1-n1cnnn1 | 8 | -7 | 37 | 1.2 | 0.6 | -19
Cn1c(SCc2nc(-c3ccc(Br)cc3)no2)nnc1-c1ccco1 | -6 | 8 | 6 | 0.7 | 0.9 | 25
O=C(/C=C/c1ccccc1)N1CCN(CC(O)COc2ccccc2)CC1 (stereo unspecified) | -8 | 6 | 8 | 1.5 | 0.9 | -48
CCOc1cc(-c2c(C#N)c(=O)[nH]c3c2c(C)nn3-c2ccc(F)cc2)ccc1O | . | . | 12 | 0.1 | 0.9 | 91*
O=C(C1CC1)N1CCc2cc(S(=O)(=O)N(CCO)Cc3ccccc3)ccc21 | 10 | -10 | . | . | . | .
CC(C)OC(=O)C(NC(=O)c1ccccc1)=C1CCCCC1 | 2 | -2 | 14 | 0.7 | 0.9 | 34
C=C(C)CSc1nnc([C@@H](NC(=O)OC(C)(C)C)C(C)CC)o1 (stereo partly specified) | 1 | -3 | 83* | 0.5 | 0.2 | 52*
CCOC(=O)c1ccc(-n2c(N)c(C(=O)NCc3ccco3)sc2=S)cc1 | -27 | 27 | 15 | 0.6 | 0.9 | 41
O=C(COC(=O)c1ccc(S(=O)(=O)N2CCCC2)cc1)NCc1ccc(F)cc1 | -15 | 18 | 23 | 0.7 | 0.8 | 26
CCOC(=O)c1cccc(NC(=O)CSc2nnc(-c3ccoc3C)n2CCOC)c1 | 16 | -14 | 83* | 0.1 | 0.2 | 89*
CCOC(=O)c1cnn(Cc2ccccc2)c1N | 16 | -13 | . | . | . | .
O=C(C1CCC(CNS(=O)(=O)c2cccc3nsnc23)CC1)N1CC=C(c2ccccc2)CC1 (stereo unspecified) | -13 | 12 | 87* | 0.3 | 0.1 | 71*
CSCc1cc(N(C)C)nc(SCc2ccc(Cl)c(Cl)c2)n1 | 8 | -11 | 72* | 0.3 | 0.3 | 71*
O=S(=O)(Nc1ncccn1)c1ccc(Nc2ncnc3ccccc23)cc1 | -4 | 7 | 32 | 1.1 | 0.7 | -9
O=C(CN1CCN(c2ncccn2)CC1)N(Cc1ccccc1)c1ccc(F)cc1 | 16 | -18 | 61* | 0.5 | 0.4 | 50*
SMILES | sEH act | sEH inh | CYP2C19 inh | CYP2C9 act | CYP2C19 activ | CYP2C9 inh
CC(C)C(=O)Nc1ccc(C(=O)NNC(=O)c2ccco2)cc1 | 4 | -3 | 0 | 1.1 | 1 | -7
COCCCNC(=S)NC1CC2CCCC(C1)N2Cc1cccs1 (stereo unspecified) | -13 | 14 | 1 | 0.9 | 1 | 14
Cn1ccnc1SC(=O)N1c2ccccc2Sc2ccccc21 | 6 | -4 | 84* | 0 | 0.2 | 97*
CCC(Sc1nc2n[nH]c(C)c2c(=N)n1-c1cccc(Cl)c1)C(=O)NCCOC (stereo unspecified) | . | . | 35 | 0.4 | 0.7 | 65*
CC1/C(=N/O)CC(c2ccccc2)NC1c1ccccc1 (stereo unspecified) | -1 | -2 | 70* | 0.5 | 0.3 | 51*
Cc1cc(C)n(-c2nc3c(c(=O)[nH]c(=O)n3C)n2CC(O)COc2ccccc2C)n1 (stereo unspecified) | 6 | -5 | 74* | 0.8 | 0.3 | 19
Cc1ccc2c(c1)N1C(=O)c3ccccc3C1C1=C(CC(C)(C)CC1=O)N2 (stereo unspecified) | 1 | 2 | . | . | . | .
CC(C)CNC(=O)CCc1c[nH]c2ccccc12 | 2 | -2 | 84* | 1.5 | 0.2 | -48
Oc1ccc(-c2nnc(SCC3CCCCC3)o2)cc1 | -2 | 1 | 3 | 2.1* | 1 | -107
CCOC(=O)CCn1nnc(N)n1 | . | . | 11 | 0.7 | 0.9 | 31
CCOC(=O)Cc1csc(NC(=O)CSc2nnnn2-c2ccc(C)c(C)c2)n1 | 0 | 5 | . | . | . | .
COc1cnn(-c2ccccc2)c(=O)c1SCc1ccc(Cl)c(Cl)c1 | 0 | 0 | 54* | 0.5 | 0.5 | 52*
Cc1noc(C)c1CSc1nc2sc3c(c2c(=O)n1C)CCCC3 | 2 | -2 | 19 | 0.6 | 0.8 | 40
CCOC(=O)Cc1nnc(Nc2cccc(O)c2)c2ccccc12 | -1 | 2 | 22 | 1.1 | 0.8 | -12
CCN(c1ccccc1)S(=O)(=O)c1ccc(OCc2c(C)noc2C)cc1 | -9 | 11 | 72* | 0.1 | 0.3 | 86*
c1cncc(-c2nc(N3CCCCCC3)c3ccccc3n2)c1 | -3 | 4 | 39 | 0.2 | 0.6 | 77*
O=C(Nc1ccccc1C(=O)NCCCn1ccnc1)c1ccccc1 | -5 | 3 | 84* | 0 | 0.2 | 96*
CCc1cccc(CC)c1N(COC)C(=O)Cn1ccccc1=N | -4 | 4 | -13 | 1 | 1.1 | -3
CCN(CC)c1ccc(-n2c(C)cc(C=O)c2C)cc1 | 6 | -7 | 83* | 0.7 | 0.2 | 31
CC(=O)Nc1ccc(S(=O)(=O)N2CCN(c3ccccn3)CC2)cc1 | 8 | -10 | 17 | 0.5 | 0.8 | 49
O=C(Cc1ccc(Cl)cc1Cl)OCC(=O)c1ccc[nH]1 | 13 | -12 | 14 | 0.7 | 0.9 | 34
O=C(Cc1cccs1)Nn1c(Cc2cccs2)nc2ccccc2c1=O | . | . | 47 | 0.3 | 0.5 | 72*
O=C1CC(N2CCC(Cc3ccccc3)CC2)C(=O)N1CCc1ccccc1 (stereo unspecified) | 13 | -13 | 26 | 0.8 | 0.7 | 16
